Screens from PubChem.
Shown are actives, neighbours in structure and some others; about 1.6% of the full set was active somewhere.
Fam108B inh = mouse Fam108B serine hydrolase inhibitors, primary screen, counter-screen for RBBP9 inhibitor project, biochemical, fluorescence polarization; AID 1947, 2009; inhibition, % at 9.51 µM; recombinant Fam108B, FP-Rh probe fluorescence polarization; 0.33% of 300,000 active;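 active = inhibition above the screen mean inhibition plus 3 SD, computed separately per campaign, cut at about 18% in these data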;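 note: inhibitors lower polarization as less probe binds the enzyme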
MEX-5 binding = MEX-5 zinc finger RNA-binding disruptors – biochemical, C. elegans, fluorescence polarization, MLPCN library, primary screen; activity score (negative = inhibition of binding), % at 10 µM; MEX-5/FITC-TCR2 RNA binding; active compounds read low; AID 1832, 2009; 0.38% of 300,000 active; Zinc finger protein mex-5 (Caenorhabditis elegans), Q9XUB2;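 active = inhibition past about -25% in most replicates, and total fluorescence under double the plate's negative control median, limit read from the data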;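 note: 0% = DMSO and -100% = 5 µM competing unlabeled TCR2 RNA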
Target sequence (Q9XUB2 whole entry, looked up): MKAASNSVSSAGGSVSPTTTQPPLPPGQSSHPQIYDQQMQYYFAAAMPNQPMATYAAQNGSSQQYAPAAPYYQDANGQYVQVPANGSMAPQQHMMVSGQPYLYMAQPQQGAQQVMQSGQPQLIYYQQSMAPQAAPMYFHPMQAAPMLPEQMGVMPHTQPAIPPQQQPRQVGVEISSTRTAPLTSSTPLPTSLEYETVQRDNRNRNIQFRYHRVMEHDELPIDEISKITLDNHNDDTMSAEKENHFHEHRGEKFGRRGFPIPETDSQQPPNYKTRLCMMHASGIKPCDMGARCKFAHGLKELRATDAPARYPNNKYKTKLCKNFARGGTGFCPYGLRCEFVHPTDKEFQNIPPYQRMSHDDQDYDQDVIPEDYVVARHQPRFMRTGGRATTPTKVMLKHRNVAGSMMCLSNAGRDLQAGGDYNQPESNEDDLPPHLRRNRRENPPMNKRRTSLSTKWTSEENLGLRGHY
LYPLA2 counter = LYPLA2 inhibitors, primary screen, counter-screen for PME1 inhibitor project, biochemical, fluorescence polarization, FP-Rh probe ABPP | Acyl-protein thioesterase 2 (Homo sapiens), O95372 | recombinant LYPLA2 | inhibition, % at 5.9 µM | 0.38% of 320,000 active | AID 2177, 2009;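 active = inhibition above the screen-wide mean plus 3 SD, limit set per campaign, cut at about 26% in these data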;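 note: 0% = LYPLA2 with DMSO and 100% = wells lacking LYPLA2 enzyme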
Target sequence (O95372 whole entry, looked up): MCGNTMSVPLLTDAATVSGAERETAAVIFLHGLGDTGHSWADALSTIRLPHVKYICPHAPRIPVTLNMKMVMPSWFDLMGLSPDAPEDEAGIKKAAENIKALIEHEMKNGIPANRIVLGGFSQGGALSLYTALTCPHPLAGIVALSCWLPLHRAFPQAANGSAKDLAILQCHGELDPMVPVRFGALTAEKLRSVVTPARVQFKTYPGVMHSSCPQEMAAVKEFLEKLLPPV
PME-1 primary = PME-1 inhibitors via competitive probe labeling, primary screen, biochemical, fluorescence polarization, FP-Rh probe, HTS; Protein phosphatase methylesterase 1 (Homo sapiens), Q9Y570; recombinant PME-1; inhibition, % at 5.9 µM; 0.53% of 320,000 active; AID 2130, 2009;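 active = inhibition above the campaign mean of all compounds plus 3 SD, cut at about 26% in these data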;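 note: competitive labeling of PME-1 active site by serine hydrolase directed probe; 0% = PME-1 with DMSO and 100% = wells lacking PME-1 enzyme; inhibitors block probe labeling so polarization falls and inhibition rises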
LYPLA1 inh = LYPLA1 inhibitors, primary screen, counter-screen for PME1 inhibitor project, biochemical, fluorescence polarization, FP-Rh probe ABPP; Acyl-protein thioesterase 1 (Homo sapiens), O75608; recombinant LYPLA1; inhibition, % at 5.9 µM; 0.16% of 320,000 active; AID 2174, 2009;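 active = inhibition above the mean of all tested compounds plus 3 SD, set per campaign, cut at about 14% in these data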;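 note: inhibitors block serine hydrolase probe labeling of LYPLA1 so polarization falls; 0% = enzyme with DMSO and 100% = wells lacking LYPLA1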
PREPL inhibitor = PREPL enzyme inhibitors, primary screen, biochemical, fluorescence polarization | recombinant PREPL, fluorescence polarization activity-based probe | inhibition, % at 5.96 µM | 0.68% of 320,000 active | AID 2751, 2010; in the data active = inhibition above about 43%;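 note: 0% = enzyme with DMSO and 100% = wells lacking enzyme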
LYPLA1 confirm = LYPLA1 inhibitors, retest, confirmation, counter-screen for PME1 inhibitor project, biochemical, fluorescence polarization, FP-Rh probe ABPP; 69% of 480 active; shares compounds with LYPLA1 inh; inhibition, % at 5.9 µM; recombinant LYPLA1;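 active = mean inhibition across replicates above the hit cutoff set in the primary screen, cut at about 15% in these data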;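 note: loss of FP-Rh probe labeling of LYPLA1 seen as lower polarization; 0% = LYPLA1 with DMSO and 100% = wells lacking LYPLA1 enzyme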
LYPLA2 confirm = LYPLA2 inhibitors, retest, confirmation, counter-screen for PME1 inhibitor project, biochemical, fluorescence polarization, FP-Rh probe ABPP; recombinant LYPLA2; inhibition, % at 5.9 µM; 72% of 1,100 active; shares compounds with LYPLA2 counter;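 active = mean inhibition across replicates above the hit cutoff set in the primary screen, cut at about 26% in these data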;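 note: blocked labeling of the enzyme by serine hydrolase FP-Rh probe lowers polarization; 0% = enzyme with DMSO and 100% = wells lacking LYPLA2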
* marks the source's active call; other numbers are inactive results.

Results for Cc1ccccc1N=Cc1cccc(O)c1O ?
Fam108B inh: 4; MEX-5 binding: 0; LYPLA2 counter: 5; PME-1 primary: 4; LYPLA1 inh: 0; PREPL inhibitor: 22

What do the screens show for `Cc1c(C(=O)Nc2ccc(Cl)cc2)c2ccccn2c1C(=O)c1ccc([N+](=O)[O-])cc1`?
Fam108B inh: -2; MEX-5 binding: -1; LYPLA2 counter: -3; PME-1 primary: 2; LYPLA1 inh: -1; PREPL inhibitor: 11

How did O=c1[nH]c(CN2CCN(C/C=C/c3ccccc3)CC2)nc2cc(Cl)ccc12 do in these assays?
Fam108B inh: 3; MEX-5 binding: -6; LYPLA2 counter: 32*; PME-1 primary: 1; LYPLA1 inh: 34*; PREPL inhibitor: -39; LYPLA1 confirm: 41*; LYPLA2 confirm: 31*

What do the screens show for `C/C(=N\Nc1nc2ccccc2[nH]1)c1ccc2c(c1)OCCO2`?
Fam108B inh: 7; MEX-5 binding: 1; LYPLA2 counter: 2; PME-1 primary: -31; LYPLA1 inh: 2; PREPL inhibitor: 18

Results for Cc1[nH][nH]c(=O)c1N=Nc1ccc(Br)c(Cl)c1 ?
Fam108B inh: 10; MEX-5 binding: -2; LYPLA2 counter: 11; PME-1 primary: 11; LYPLA1 inh: 24*; PREPL inhibitor: 14; LYPLA1 confirm: 18*

Results for CN1C(=O)N(C)C(c2ccccc2Cl)C2=C1CC(C)(C)CC2=O (stereo not drawn) ?
Fam108B inh: 0; MEX-5 binding: -1; LYPLA2 counter: -6; PME-1 primary: 1; LYPLA1 inh: 0; PREPL inhibitor: -3

How did COc1cccc(N2CCN(C(=O)c3ccc(CSc4nc5ccncc5[nH]4)cc3)CC2)c1 do in these assays?
Fam108B inh: -1; MEX-5 binding: 2; LYPLA2 counter: 31*; PME-1 primary: 3; LYPLA1 inh: 3; PREPL inhibitor: 10; LYPLA2 confirm: 22

Results for CCOC(=O)c1c(Nc2ccccc2)sc(/C=C2\C=Nc3ccccc32)c1O ?
Fam108B inh: 5; MEX-5 binding: 0; LYPLA2 counter: 3; PME-1 primary: 9; LYPLA1 inh: 0; PREPL inhibitor: 33

Results for O=C(COc1ccc([N+](=O)[O-])cc1)N/N=C/c1cc([N+](=O)[O-])ccc1N1CCOCC1 ?
Fam108B inh: 5; MEX-5 binding: -2; LYPLA2 counter: 35*; PME-1 primary: 6; LYPLA1 inh: 2; PREPL inhibitor: 20; LYPLA2 confirm: 30*

Results for CCCN(CCC)c1nc(-c2ccccn2)nc2ccccc12 ?
MEX-5 binding: 23

Results for CCOC(=O)CSc1nc2c(sc(=S)n2Cc2ccco2)c(=O)n1-c1ccccc1 ?
Fam108B inh: -4; MEX-5 binding: -1; LYPLA2 counter: -2; PME-1 primary: -2; LYPLA1 inh: -3; PREPL inhibitor: -1

How did COC(=O)CNC(=O)c1sc2ncn(CC(=O)Nc3ccc(C)c(Cl)c3)c(=O)c2c1C do in these assays?
Fam108B inh: -1; MEX-5 binding: 1; LYPLA2 counter: 40*; PME-1 primary: -5; LYPLA1 inh: -9; PREPL inhibitor: -12; LYPLA2 confirm: 46*

How did CC(=O)c1sc(NC(=O)C2CCN(C(=O)c3ccccc3C)CC2)nc1-c1ccccc1 do in these assays?
Fam108B inh: 1; MEX-5 binding: 0; LYPLA2 counter: 27*; PME-1 primary: 10; LYPLA1 inh: 25*; PREPL inhibitor: -6; LYPLA1 confirm: 32*; LYPLA2 confirm: 14

What do the screens show for `O=C(Nc1ccccc1C(F)(F)F)c1ccsc1`?
Fam108B inh: 4; MEX-5 binding: -2; LYPLA2 counter: -2; PME-1 primary: -2; LYPLA1 inh: -3; PREPL inhibitor: -2

What do the screens show for `O=C1Cc2ccccc2C(c2ccc(Br)cc2)N1` (stereo not drawn)?
Fam108B inh: -2; MEX-5 binding: -2; LYPLA2 counter: 30*; PME-1 primary: -1; LYPLA1 inh: 22*; PREPL inhibitor: -1; LYPLA1 confirm: 29*; LYPLA2 confirm: 27*

Results for N#Cc1cc([N+](=O)[O-])ccc1Oc1ccc(-c2nnco2)cc1 ?
Fam108B inh: 3; MEX-5 binding: -1; LYPLA2 counter: 30*; PME-1 primary: 4; LYPLA1 inh: 9; PREPL inhibitor: 9; LYPLA2 confirm: 21

What do the screens show for `O=C(/C=C\N1CCOCC1)c1ccc(Br)cc1`?
Fam108B inh: 3; MEX-5 binding: -2; LYPLA2 counter: -7; PME-1 primary: 0; LYPLA1 inh: -1; PREPL inhibitor: -17

How did CCOC(=O)C1C(=O)NC(N2CCCCC2)=NC1c1ccccc1 (stereo not drawn) do in these assays?
Fam108B inh: -5; MEX-5 binding: 1; LYPLA2 counter: -9; PME-1 primary: -4; LYPLA1 inh: -3; PREPL inhibitor: -4

How did CCN1CC=C2C(C#N)=C(N)C(C#N)(C#N)[C@H](c3cccc(OC)c3OC)[C@H]2C1 do in these assays?
Fam108B inh: 3; LYPLA2 counter: 5; PME-1 primary: 15; LYPLA1 inh: 1; PREPL inhibitor: 18

How did O=C(c1ccc(N2CCNCC2)cc1)c1cccnc1 do in these assays?
Fam108B inh: -2; MEX-5 binding: -2; LYPLA2 counter: 26*; PME-1 primary: 2; LYPLA1 inh: 4; PREPL inhibitor: 7; LYPLA2 confirm: 9

Results for O=C(NCCNC(=O)c1cc(OCC(F)(F)F)ccc1OCC(F)(F)F)Nc1cccc(C(F)(F)F)c1 ?
Fam108B inh: 2; MEX-5 binding: 2; LYPLA2 counter: 61*; PME-1 primary: -5; LYPLA1 inh: 33*; PREPL inhibitor: -9; LYPLA1 confirm: 44*; LYPLA2 confirm: 50*
